Active and inactive are the calls of the source.
Test: CREB reporter modulators without forskolin, primary screen, cell-based, PC12, CRE-LacZ reporter, unstimulated (AID 1145)
Conditions: no forskolin, luminescence, 4.5 h, higher = more signal, called active from +8 up or from −8 down

Question: With `CO[C@H]1COC(=O)[C@@H](Cc2ccccc2)NC(=O)[C@@H](C)COC(=O)CCC[C@@H]1C` as the compound, how does the z-score read?
Answer: -1.21 (inactive)

Question: With `CCOC(=O)[C@H](CC(C)C)NC(=O)CCC1CC(OC(=O)NCCc2ccc(F)cc2)CC2(CCCC(COC(=O)NCCc3ccccc3OC)O2)O1` (some centres not stated) as the compound, how does the z-score read?
Answer: 1.64 (inactive)

Question: For `CCc1cc2c(nc1CC)CCN(CCC(C)=NO[C@H](C)c1cn([C@H](CO)Cc3ccccc3)nn1)C2`, which z-score is on record?
Answer: 2.4 (inactive)

Question: With `CO[C@H]1COC(=O)CC=C[C@@H](C)[C@H](NS(=O)(=O)c2ccc(C)cc2)COC(=O)CCC[C@@H]1C` as the compound, how does the z-score read?
Answer: -1.13 (inactive)

Question: For `C=Cc1ccc([C@H]2N[C@H](C(=O)O)CC[C@@H]2C)cc1`, which z-score is on record?
Answer: -0.346 (inactive)

Question: For `CO[C@H]1COC(=O)[C@@H](C)COC(=O)[C@H](COCc2ccccc2)NC(=O)CC=C[C@H]1C`, which z-score is on record?
Answer: -0.567 (inactive)

Question: Which z-score does the source give for `CCOC(=O)[C@H](CC(C)C)NC(=O)CCC1CC(OC(=O)NCc2cccc3ccccc23)CC2(CCCC(COC(=O)NCCC(C)C)O2)O1` (some centres not stated) here?
Answer: 0.563 (inactive)

Question: For `CO[C@H]1COC(=O)CC=C[C@@H](C)[C@H](OC)COC(=O)[C@@H]2CCCN2C(=O)CC=C[C@@H]1C`, which z-score is on record?
Answer: 0.251 (inactive)

Question: For `O=C1[C@H]2[C@H]3[C@H](O)[C@H](O)CC(=NOCc4ccccc4)[C@H]3CC[C@H]2C(=O)N1Cc1ccc2c(c1)OCO2`, which z-score is on record?
Answer: -0.203 (inactive)

Question: With `Cc1ccc(S(=O)(=O)NC(CCc2ccccc2)CC(=O)C(C)(C)C)cc1` (configuration not stated) as the compound, how does the z-score read?
Answer: 0.2 (inactive)

Question: For `O=C1C=C[C@@H](O)[C@@H]2[C@@H]3C(=O)N(C[C@@H]4CCCO4)C(=O)[C@@H]3CC[C@@H]12`, which z-score is on record?
Answer: -0.295 (inactive)

Question: For `CC(C)=CCCC(C)=CCON=C1C[C@@H](O)[C@@H](O)[C@@H]2[C@@H]3C(=O)N(Cc4ccccc4)C(=O)[C@@H]3CC[C@@H]12`, which z-score is on record?
Answer: -0.478 (inactive)

Question: With `CCOC(=O)[C@H](CC(C)C)NC(=O)CCC1CC(OC(=O)NCCc2ccc(F)cc2)CC2(CCCC(COC(=O)NCCc3ccc(Cl)cc3)O2)O1` (some centres not stated) as the compound, how does the z-score read?
Answer: 1.75 (inactive)

Question: With `CC(=O)Nc1ccc([C@@H]2N[C@H](C(=O)O)CC[C@H]2C)cc1` as the compound, how does the z-score read?
Answer: -0.884 (inactive)

Question: Which z-score does the source give for `CCOC(=O)NN=C1C[C@@H](O)[C@@H](O)[C@@H]2[C@@H]3C(=O)N(c4cccc(Oc5ccccc5)c4)C(=O)[C@@H]3CC[C@H]12` here?
Answer: 0.523 (inactive)

Question: Which z-score does the source give for `Cc1ccc(S(=O)(=O)N[C@H]2COC(=O)CC=C[C@H](C)[C@@H](NS(=O)(=O)c3ccc(C)cc3)COC(=O)CC=C[C@@H]2C)cc1` here?
Answer: -0.008 (inactive)

Question: Which z-score does the source give for `CC1O[C@H]2C3=C(C(=O)[C@@H]4O[C@@H]4[C@H]3O)[C@@H]1C1[C@@H](C)OC=C3[C@H](O)C4O[C@@H]4C(=NOCc4ccccc4)[C@]312` (some centres not stated) here?
Answer: 2.18 (inactive)

Question: For `C[C@@H](c1ccccc1)N1C(=O)[C@H]2[C@H]3[C@H](O)[C@H](O)CC(=NO[C@@H]4O[C@H](CO)[C@@H](O)[C@H](O)[C@H]4O)[C@@H]3CC[C@H]2C1=O`, which z-score is on record?
Answer: -0.566 (inactive)

Question: With `CON=C(C)CCC(=O)OC[C@H]1O[C@H](c2ccccc2)C=C[C@@H]1Oc1ccc(OC)cc1` as the compound, how does the z-score read?
Answer: 1.88 (inactive)

Question: For `COC(=O)[C@H](C)NC(=O)CCC1CC(OC(=O)NCc2ccc3c(c2)OCO3)CC2(CCCC(COC(=O)NCC(c3ccccc3)c3ccccc3)O2)O1` (some centres not stated), which z-score is on record?
Answer: -0.437 (inactive)

Question: Which z-score does the source give for `COC(=O)[C@H](C)NC(=O)CCC1CC(OC(=O)NCCc2ccc(F)cc2)CC2(CCCC(COC(=O)NCCC(C)C)O2)O1` (some centres not stated) here?
Answer: 0.109 (inactive)

Question: With `O=C1[C@H]2[C@H]3[C@H](O)[C@H](O)CC(=NOCc4ccccc4)[C@@H]3CC[C@H]2C(=O)N1c1ccc(F)cc1F` as the compound, how does the z-score read?
Answer: -0.469 (inactive)

Question: With `CC(C)=CCCC(C)=CCON=C1C[C@@H](O)[C@@H](O)[C@@H]2[C@@H]3C(=O)N(C4CCCCC4)C(=O)[C@@H]3CC[C@@H]12` as the compound, how does the z-score read?
Answer: 0.517 (inactive)

Question: For `CC(C)CON=C1C[C@@H](O)[C@@H](O)[C@@H]2[C@@H]3C(=O)N(Cc4ccc5c(c4)OCO5)C(=O)[C@@H]3CC[C@H]12`, which z-score is on record?
Answer: 0.242 (inactive)

Question: Which z-score does the source give for `CCOC(=O)[C@H](Cc1ccccc1)NC(=O)CCC1CC(OC(=O)NCc2ccc3c(c2)OCO3)CC2(CCCC(COC(=O)NCCc3ccccc3OC)O2)O1` (some centres not stated) here?
Answer: 17.2 (active)

Question: With `Cc1cc2c(c(=O)o1)[C@@H](O)[C@H]1O[C@H]1C2=O` as the compound, how does the z-score read?
Answer: -0.255 (inactive)

Question: For `CC(=O)O[C@H]1C2=CO[C@H](C)[C@H]3[C@H]4C5=C([C@H](O)[C@H]6O[C@H]6C5=O)[C@H](OC4C)[C@@]23C(=O)[C@@H]2O[C@@H]21` (some centres not stated), which z-score is on record?
Answer: 0.831 (inactive)

Question: With `CCOC(=O)[C@H](Cc1ccccc1)NC(=O)CCC1CC(OC(=O)NCc2cccc3ccccc23)CC2(CCCC(COC(=O)NCc3ccccc3)O2)O1` (some centres not stated) as the compound, how does the z-score read?
Answer: -0.977 (inactive)

Question: Which z-score does the source give for `CO[C@@H]1COC(=O)[C@@H](C)COC(=O)[C@@H](C)NC(=O)CC=C[C@@H]1C` here?
Answer: -0.129 (inactive)

Question: Which z-score does the source give for `CCOC(=O)[C@H](Cc1ccccc1)NC(=O)CCC1CC(OC(=O)NCc2ccc3c(c2)OCO3)CC2(CCCC(COC(=O)NCCC(C)C)O2)O1` (some centres not stated) here?
Answer: -0.254 (inactive)

Question: Which z-score does the source give for `COc1ccc(COC(=O)NN=C2C[C@@H](O)[C@@H](O)[C@@H]3[C@@H]4C(=O)N(C5CCCCC5)C(=O)[C@@H]4CC[C@H]23)cc1` here?
Answer: 1.61 (inactive)

Question: Which z-score does the source give for `CCC1=NOC(CCC2CC(OC(=O)NCc3cccc4c3OCO4)CC3(CCCC(COC(=O)NCCc4ccccc4OC)O3)O2)C1` (configuration not stated) here?
Answer: 1.46 (inactive)

Question: For `COC(=O)CC=C[C@@H](C)[C@@H](C=NO[C@@H]1O[C@H](COC(C)=O)[C@@H](OC(C)=O)[C@H](OC(C)=O)[C@H]1OC(C)=O)NS(=O)(=O)c1ccc(C)cc1`, which z-score is on record?
Answer: 7.64 (inactive)

Question: For `CCOC(=O)[C@H](CC(C)C)NC(=O)CCC1CC(OC(=O)NCc2ccc3c(c2)OCO3)CC2(CCCC(COC(=O)NCCCN3CCCC3=O)O2)O1` (some centres not stated), which z-score is on record?
Answer: 0.0167 (inactive)

Question: With `O=C1C2=CC[C@H]3C(=O)N(c4cccc(Oc5ccccc5)c4)C(=O)[C@H]3[C@H]2[C@H](O)[C@@H]2O[C@H]12` as the compound, how does the z-score read?
Answer: 0.699 (inactive)

Question: For `COC(=O)[C@H](C)NC(=O)CCC1CC(OC(=O)NCc2ccc3c(c2)OCO3)CC2(CCCC(COC(=O)NCc3cccc(C(F)(F)F)c3)O2)O1` (some centres not stated), which z-score is on record?
Answer: -0.794 (inactive)

Question: Which z-score does the source give for `CO[C@H]1COC(=O)CC=C[C@H](C)[C@@H](OC)COC(=O)[C@@H](C)NC(=O)CC=C[C@@H]1C` here?
Answer: -0.0824 (inactive)
